The campaign covered roughly 2,300 compounds. About 1,200 (52%) were called active. Inconclusive results (about 34%) are left out. The call rests on the fitted dose curve; in most records, active means well fitted inhibition curve with a large enough effect; inconclusive means small, poorly fitted or top-dose-only effect, or effect the other way; inactive means no such curve, though single readings can be large or run the other way. So high a share suggests a set chosen from earlier hits. This is one part of the list.
assay: Confirmation screen for delayed death inhibitors of the malarial parasite plastid, 48 hour incubation; further: nearly all actives have a fitted effect of over 65% in size; conditions: P. falciparum-infected erythrocytes, luciferase growth; series mostly up to 28.7 µM
In short: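 Erythrocytes infected with luciferase-expressing P. falciparum (2% hematocrit, 0.1% parasitemia) incubated with compounds 48 hours at 37 C, 5% CO2, in RPMI/Albumax. Growth inhibition scored as reduced luminescence after detection reagent.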
Potency means the concentration at half of the fitted maximal effect.

Compound | Potency
CC(=O)N1c2ccc(S(=O)(=O)NCCC(=O)NC3CCCC(C)C3C)cc2CC1C (centres undefined) | 15.8 µM (active)
Cc1ccc(N(Cc2ccco2)C(=O)c2ccc(N3CCCCC3)c([N+](=O)[O-])c2)cc1 | 11.2 µM (active)
CCOC(=O)c1c(C)c(-c2ccccc2)n(CC(=O)NCCCN(CC)CC)c1C | 12.6 µM (active)
COc1cc(CNC(=O)CCn2nc(C)c3c(C)n(-c4ccccc4)nc3c2=O)cc(OC)c1OC | 12.6 µM (active)
CCc1nn2c(=O)cc(COc3ccc(NC(=O)c4ccco4)cc3)nc2s1 | inactive
COc1ccc(CNS(=O)(=O)c2ccc3c(c2)N(C(C)=O)CC(C)S3)cc1 (centres undefined) | 12.6 µM (active)
CCOC(=O)c1sc(NC(=O)CSc2ncccn2)nc1C | inactive
O=[N+]([O-])c1cccc(/C=C/c2nc[nH]c2[N+](=O)[O-])c1 | 7.94 µM (active)
COc1ccccc1-n1nnnc1S(=O)(=O)Cc1ccc(Cl)cc1 | 12.6 µM (active)
COc1ccc(Cl)cc1NC(=O)C(C)NC(c1ccccc1)c1ccccc1 (centres undefined) | 8.91 µM (active)
Clc1cccc(CN2CCc3c([nH]c4ccccc34)C2)c1 | 12.6 µM (active)
C[C@@H]1[C@H](O)C[C@@]23COC(=O)C2=CCCC3[C@@]1(C)CCC1COC(=O)C1 (some centres undefined) | inactive
O=C(c1ccc(Cl)cc1)C(CN1CCCC1)c1ccccc1 (centres undefined) | 10 µM (active)
CCOC(=O)c1c(-c2ccc(F)cc2)csc1NC(=O)c1c(-c2ccccc2)noc1C | 8.91 µM (active)
C/C(=C\C(=O)c1ccncc1)Nc1ccccc1O | 14.1 µM (active)
COC(=O)CCC(=O)OC1(C)C(=O)C=C2C=C(C3CC3)N(CCCOC(C)C)C=C2C1=O (centres undefined) | 2 µM (active)
CC(=O)NC[C@@H]1CN(c2ccc(N3CCOCC3)c(F)c2)C(=O)O1 | inactive
Cc1nn(-c2ccccc2)c(N2CCCC2)c1/C=N/NC(=O)c1ccccc1O | 5.01 µM (active)
COc1cc(/C=C(/C(=O)c2cccs2)c2nc3ccccc3[nH]2)ccc1O | 8.91 µM (active)
Clc1cccc(Cl)c1C[n+]1ccc2ccccc2c1 | 2.82 µM (active)
CCOC(=O)CSc1nnc(CNc2nc(-c3ccccc3)cs2)n1C | 8.91 µM (active)

Compound | Potency
CCOC(=O)C1CCCN(Cc2ccc(OCc3ccccc3)c(OC)c2)C1 (centres undefined) | 14.1 µM (active)
CC(=O)Nc1ccc(OCc2cccc3ccccc23)cc1 | 12.6 µM (active)
COc1ccc(-c2cc(-c3ccccc3)nc(SC(C)C(=O)O)c2C#N)cc1 (centres undefined) | 14.1 µM (active)
O=C(c1ccc2c(c1)N(Cc1cccc(Cl)c1)C(=O)c1ccccc1S2(=O)=O)N1CCN(c2ccccn2)CC1 | 3.98 µM (active)
Cc1cc(C)n(-c2ccc(C(=O)Nc3ccc(S(=O)(=O)NCc4ccco4)cc3)cc2)n1 | 10 µM (active)
Cc1c(OC(C)C(=O)N2C[C@H]3C[C@@H](C2)c2cccc(=O)n2C3)ccc2c3c(c(=O)oc12)CCC3 (some centres undefined) | 12.6 µM (active)
O=C(c1ccc(S(=O)(=O)Cc2cc(F)ccc2F)c([N+](=O)[O-])c1)N1CCCC1 | 12.6 µM (active)
Cc1ccccc1-c1nc(CS(=O)CC(=O)NC(C)CCc2ccccc2)c(C)o1 (centres undefined) | inactive
COc1ccc(CC(=O)NNC(=O)CN(C)S(=O)(=O)c2ccc(Cl)cc2)cc1OC | inactive
C=C1C(=O)O[C@@H]2C[C@@H](C)[C@@H]3C=CC(=O)[C@@]3(C)[C@@H](OC(C)=O)[C@H]12 | 1.58 µM (active)
CC(C)CC1NC(=S)N(Cc2ccccc2)C1=O (centres undefined) | 5.01 µM (active)
C[C@H](NC(=O)c1nc[nH]c1C(=O)N[C@H](C)c1ccccc1)C(=O)OCc1ccccc1 | inactive
Cc1ccc2[nH]c3c(c2c1)CCCC3NC(=O)CCl (centres undefined) | 4.47 µM (active)
CCC(=O)NC(=S)Nc1ccc(NC(=O)c2ccc(C)c([N+](=O)[O-])c2)cc1 | 14.1 µM (active)
O=C(Cn1c(=O)c(=O)n(Cc2ccccc2)c2ccc(Cl)cc21)Nc1cccc(F)c1 | 15.8 µM (active)
Cc1ccc(NC(=O)c2nnn(CC(=O)Nc3ccc4c(c3)OCO4)c2N)cc1C | inactive
COc1ccc(-n2c(C)cc(C(=O)Cn3c(NCCO)nc4ccccc43)c2C)cc1 | 12.6 µM (active)
O=C(CCl)NCc1c(Cl)cccc1-n1cccc1 | 12.6 µM (active)
Cc1cccc[n+]1CC(=O)c1ccc(NC(=O)c2ccccc2)cc1 | 7.94 µM (active)
Cn1nnnc1Sc1ncnc2scc(-c3cccc(F)c3)c12 | 12.6 µM (active)
CCOC(=O)c1c[nH]c2cc(OCC(C)C)c(OCC(C)C)cc2c1=O | 0.199 µM (active)

Compound | Potency
COc1ccc(S(=O)(=O)N2CCCN(S(=O)(=O)c3ccc(OC)c(C)c3)CC2)cc1C | 14.1 µM (active)
Fc1ccc(CNc2ccc(N3CCN(Cc4ccccc4)CC3)cc2)cc1 | 12.6 µM (active)
COc1ccc(NC2=C(NC(C)=O)C(=O)c3ccccc3C2=O)cc1 | 7.08 µM (active)
O=C1c2cc([N+](=O)[O-])cc3cc([N+](=O)[O-])cc(c23)C(=O)N1c1ccccn1 | 14.1 µM (active)
C=CCNC(=S)N/N=C/c1ccc(-c2cc(Cl)ccc2Cl)o1 | 12.6 µM (active)
CC(=O)c1ccccc1OCC(O)CN1CCN(C(c2ccccc2)c2ccccc2)CC1 (centres undefined) | 2.24 µM (active)
O=C(CCCO)NNc1c2ccccc2nc2ccccc12 | 11.2 µM (active)
Cc1oc(-c2ccccc2Cl)nc1Cn1cccc1C1=NC(c2ccccc2)CO1 (centres undefined) | 12.6 µM (active)
N=c1c2c(n(Cc3ccc(Cl)cc3)c3c1CCC3)CCC2 | 0.562 µM (active)
CN(C)S(=O)(=O)c1cc(NC(=O)c2cc(=O)c3ccccc3o2)ccc1Cl | 11.2 µM (active)
Cc1ccc2c(c1)cc(C(=O)NCc1ccccc1)n2C | inactive
C/C(=N\NC(=O)c1ccc(Cl)c(Cl)c1)c1ccc(Br)s1 | 3.55 µM (active)
Cc1ccc(Nc2nc(NCc3ccco3)c3ccccc3n2)cc1 | 2 µM (active)
Fc1ccccc1N1CCN(c2ncnc3nc[nH]c23)CC1 | inactive
O=C(C1=C[C@@H](c2csc3ccccc23)C[C@@H](OCCCCO)O1)N1CCN(Cc2ccc3c(c2)OCO3)CC1 | 10 µM (active)
CCCc1c(CC)c(=N)c2ccccc2n1C | 0.282 µM (active)
CNC(=S)N(CCc1c(C)[nH]c2ccc(C)cc12)Cc1cc(OC)c(OC)c(OC)c1 | 12.6 µM (active)
COc1ccc(OC)c(NC(=O)c2ccccc2N(C)S(=O)(=O)c2ccc(C)cc2)c1 | 14.1 µM (active)
O=C(NNC(=O)c1ccc(Br)s1)c1ccc(F)c(S(=O)(=O)N2CCOCC2)c1 | inactive
CC1CCN(C(=O)Cn2c(=O)oc3cc(S(=O)(=O)N4CCCCC4)ccc32)CC1 | 15.8 µM (active)
Cc1cccc(-c2c(NC(=O)c3ccco3)oc3ccc(Cl)cc3c2=O)c1 | inactive

Compound | Potency
O=C(Nc1nnc(SCc2ccc(F)cc2)s1)c1ccccn1 | 3.55 µM (active)
O=C(c1ccc([N+](=O)[O-])cc1)n1nc(-c2ccccc2)nc1NCc1ccc(F)cc1 | inactive
COc1ccc(NC(=O)c2ccc(CN3CCN(c4ccccc4)CC3)cc2)cc1OC | 10 µM (active)
CCOc1ccc(-c2cc(C(=O)N/N=C(\C)c3cccnc3)c3ccccc3n2)c(OCC)c1 | 14.1 µM (active)
COc1ccc(-c2cc(C(=O)Nc3cc(C)n(Cc4ccc(Cl)cc4)n3)no2)cc1OC | 0.355 µM (active)
O=C(Nc1ccccc1)c1cccc(S(=O)(=O)NCc2ccco2)c1 | inactive
O=C(CCCN1C(=O)/C(=C\c2ccco2)SC1=S)Nc1ccc2ccccc2c1 | inactive
COc1ccc2c(c1)c(C(=O)N/N=C/c1ccc(OC)c(OC)c1)c(C)n2C | 10 µM (active)
COc1ccc(OCCOc2ccc(S(=O)(=O)N3CCCC3)cc2C(N)=O)cc1 | 11.2 µM (active)
COc1cccc(C(=O)/C=C/c2ccc(OCC#N)c(OC)c2)c1 | 10 µM (active)
CCCN(CCC)CCNC(=O)C1c2ccccc2C(=O)N2CCc3ccccc3C12 (centres undefined) | inactive
COc1ccc2[nH]c3c(c2c1)CCN1C(=O)N([C@@H](C)C(=O)NCCc2ccc(F)cc2)C(=O)[C@]31C | 12.6 µM (active)
COc1ccc(C2c3c(ncn(CCCN4CCOCC4)c3=N)Oc3ccc4ccccc4c32)cc1OC (centres undefined) | 5.01 µM (active)
O=S(=O)(c1cnc[nH]1)N1CCN(C(c2ccc(F)cc2)c2ccc(F)cc2)CC1 | 11.2 µM (active)
COc1cccc(/C=N/NC(=O)c2nc(-c3ccccc3)cc(-c3ccccc3)n2)c1O | 6.31 µM (active)
COc1ccccc1N1CCN(C(=O)c2ccc3[nH]c4c(c3c2)CCCC4)CC1 | 12.6 µM (active)
CC1CCN(c2ccc3nnc(CCC(=O)N4CCN(c5ccccc5F)CC4)n3n2)CC1 | 10 µM (active)
COc1cccc(CN(C)CC2CCCN(CCc3ccc(Cl)cc3)C2)c1OC (centres undefined) | 10 µM (active)
CCOC(=O)CC(Nc1nc(N2CCOCC2)nc(N2CCOCC2)n1)c1ccccc1Cl (centres undefined) | 6.31 µM (active)
CCOC(=O)c1cnc2ccccc2c1NCCc1ccc(OC)c(OC)c1 | 11.2 µM (active)
CCc1noc(C)c1C(=O)NC1CC(C)(C)Cc2c1cnn2-c1ccccc1 (centres undefined) | 15.8 µM (active)

— PubChem BioAssay AID504850 (National Center for Advancing Translational Sciences (NCATS), 2011)
